LDHA block: qHTS assay for inhibitors of human lactate dehydrogenase. activity change, % (values are at about 110 or 230 µM). 480,000 compounds, 0.15% hits. purified LDHA, NADH/diaphorase-resazurin fluorescence; active compounds read low; in the data active = activity change below about -30%; inconclusive = mostly about -25% to -30%;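 also: plate controls were DMSO wells for no effect and wells without enzyme for full effect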
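Resorufin fluorescence (ex540/em590), read at 0 and 20 min after diaphorase/resazurin addition, reports the NADH left after a 5 min room-temperature reaction of 2 nM human LDH5 with 0.06 mM NADH and 0.2 mM pyruvate.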
Vif-APOBEC3G blk: qHTS for Inhibitors of Vif-A3G Interactions: qHTS. HeLa A3G-eYFP + Vif (tagged APOBEC3G with the HIV-1 protein that degrades it), YFP fluorescence, overnight. Potency, µM (highest dose often 46.1 µM), inactives show at the highest dose activity, negative = active, usual class: inhibitors. 410,000 compounds, 0.076% hits. AID 602310, 2012; also: potency is read from the fitted curve at half-maximal effect; % is scaled to controls: 0 for no effect and ±100 for the full control effect; nearly all actives have a fitted effect of over 60% in size
Target sequence (Q9HC16 whole entry, looked up): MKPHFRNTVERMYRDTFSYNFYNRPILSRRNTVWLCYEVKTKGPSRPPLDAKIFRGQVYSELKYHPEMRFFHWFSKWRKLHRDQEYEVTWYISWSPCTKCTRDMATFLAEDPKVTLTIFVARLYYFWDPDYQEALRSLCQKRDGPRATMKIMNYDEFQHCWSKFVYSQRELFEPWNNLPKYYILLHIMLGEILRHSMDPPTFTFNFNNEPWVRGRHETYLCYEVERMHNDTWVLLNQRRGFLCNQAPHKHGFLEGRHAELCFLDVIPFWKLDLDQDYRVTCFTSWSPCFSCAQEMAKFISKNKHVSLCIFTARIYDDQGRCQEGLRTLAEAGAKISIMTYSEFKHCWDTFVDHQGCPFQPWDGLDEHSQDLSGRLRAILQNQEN
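HeLa cells stably expressing Vif and C-terminally eYFP-tagged A3G, seeded overnight at 37 deg C, then exposed to compound by pintool overnight at 37 deg C. Rise in yellow fluorescence (Ex 488/Em 500-530, Acumen) marks blocked Vif-driven A3G degradation.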
pAkt inh: HTS Assay for Inhibitors of Akt Phophorylation: Primary Screen. Neuro2A IGF-stimulated pAkt S473 HTRF, 20 min; active compounds read low. activity change, % for hits at 50 µM. 360,000 compounds, 0.32% hits. AID 651550, 2012; in the data active = activity change below about -80%; inconclusive = mostly about -51% to -80%; also: % is scaled to controls: 0 for no effect and ±100 for the full control effect
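Neuro2A cells in DMEM with 0.5% FBS, overnight at 37 deg C, given compound at single 50 µM final, then IGF (6 nM final) for 20 min at 37 deg C. Lysed; phospho-Akt Ser473 by HTRF after 24 h, 665/615 ratio.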
Vif-APOBEC3F blk: qHTS for Inhibitors of Vif-A3F Interactions: qHTS; HeLa A3F-eYFP + Vif (tagged APOBEC3F with the HIV-1 protein that degrades it), YFP fluorescence increase; Potency, µM (top dose mostly 46.1 µM), for the others: at the highest dose activity, negative = active; 390,000 compounds, 0.2% hits; also: potency is read from the fitted curve at half-maximal effect; % of control where 0% means no effect; nearly all actives have a fitted effect of over 65% in size
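Fluorescence increase (Ex 488/Em 500-530) after overnight compound treatment at 37 deg C flags inhibition of Vif-driven A3F-eYFP loss in stable HeLa A3F-eYFP/Vif cells seeded overnight beforehand.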
PINK1 modulator: A Quantitative High throughput Screen to Identify Chemical Modulators of PINK1 Expression | PINK1 immunofluorescence, high-content cytometry, 24 h | Potency, µM (highest dose often 76.6 µM), for inactives: at the top dose activation (PINK1 increase), hits mostly activators | 410,000 compounds, 0.2% hits; active = well fitted activation curve with a large enough effect; inconclusive = small, poorly fitted or top-dose-only effect; cell line not stated here; also: potency is read from the fitted curve at half-maximal effect; % of control where 0% means no effect; nearly all actives have a fitted effect of over 65% in size
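Stable cell line treated 24 h with compounds at 5 concentrations (CCCP controls), then fixed and immunostained for PINK1 plus nuclear and cell stains; PINK1 immunofluorescence quantified by laser-scanning microplate cytometry.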
Glioma ERSR ind: qHTS for Inducers of the Endoplasmic Reticulum Stress Response (ERSR) in Human Glioma: qHTS; AID 602332, 2012; Potency, µM, without a hit: top-dose activation, hits mostly activators; 420,000 compounds, 0.02% hits; U87-MG GRP78 promoter luciferase reporter, 16 h; also: potency is read from the fitted curve at half-maximal effect; series mostly up to about 76 µM; % of control where 0% means no effect; nearly all actives have a fitted effect of over 35% in size
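Stably transfected U87-MG glioma cells carrying a GRP78-based luciferase sensor; 16 h compound incubation. Luminescence end-point read 10 min after Bright-Glo addition at room temperature.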
* hit, by the source's call; i = inactive; ? = inconclusive; . = no result shown; ! = not active in a repeat; [ ] = dose if it differs, or a comment. Shown are actives, neighbours in structure and some others; about 0.74% of the full set was active somewhere. Unless noted, calls follow the shape of the dose curve; as a rule, active = well fitted curve in the direction sought with a large enough effect; inconclusive = small, poorly fitted or top-dose-only effect, or another doubt; inactive = no such curve, though single readings can be large; an effect the other way counts as inactive or inconclusive.

SMILES | LDHA block | Vif-APOBEC3G blk | pAkt inh | Vif-APOBEC3F blk | PINK1 modulator | Glioma ERSR ind
CCS(=O)(=O)N1CCC(C(=O)NCCc2ccc(OC)c(OC)c2)CC1 | -13 | 1% | i | -4% | 10µM* | -3%
O=C(Cn1c(-c2ccccc2)cc2ccccc21)N1CCCCC1 | -3 | . | . | . | . | .
COc1ccc(-n2c(SC3CCOC3=O)nc3ccccc3c2=O)cc1OC (stereo not drawn) | 1 | 2% | i | -2% | 10µM* | -1%
CC1(C)C2CCC1(C)C(NC(=O)c1ccccc1)C2 (stereo not drawn) | 4 | . | . | . | . | .
CN(C)c1ccc(/C=C/c2nc3ccccc3c(=O)[nH]2)cc1 | -3 | -4% | i | 10µM* | 21% | -6%
COc1nc(-c2ccc(Cl)cc2)ccc1-c1noc(-c2ccco2)n1 | -37* | -2% | i | -1% | 12% | 0%
COc1cc(NC(=O)c2ccc3ccccc3n2)cc(OC)c1 | 4 | . | . | . | . | .
Clc1cnc(N/N=C/c2cccs2)c(Cl)c1 | 1 | -2% | -104%* | 1% | 4% | 0%
CC(=O)c1cccc(NC(=O)/C=C/c2ccc([N+](=O)[O-])s2)c1 | -16 | ? | i | ? | 18% | -8%
COc1ccc(C2=C(O)C(=O)N(CCc3ccccc3)C2c2ccc(C(=O)O)cc2)cc1 (stereo not drawn) | -8 | . | . | . | . | .
O=[N+]([O-])c1ccc(C(O)C[n+]2ccccc2)cc1 (stereo not drawn) | -30* | 7% | i | 3% | 1% | -3%
Cc1ccc2c(c1)sc(-c1ccc(N(C)C)cc1)[n+]2C | -7 | ? | i | 22µM* | ? | -6%
N#Cc1ccc(-c2csc(C3CC3)n2)cc1 | 0 | . | . | . | . | .
CCC1(C)CC2(CCCN(CCC(O)(c3ccccc3)c3ccccc3)C2)CCO1 (stereo not drawn) | -3 | -2% | i | -2% | 45µM* | -5%
CCN(CC)S(=O)(=O)c1cccc(NC(=O)C2SC(=Nc3ccc(C)cc3C)C(C(=O)NCC3CCCO3)=C2N)c1 (stereo not drawn) | 0 | -1% | i | -7% | 25µM* | -5%
CC(=O)c1ccc(N2CCN(S(=O)(=O)c3cc4[nH]c(=O)c(=O)[nH]c4cc3C)CC2)cc1 | -30*! | -2% | i | 4% | 10% | 3%
CCc1ccc(C(CNC(=O)c2nc(-c3ccccc3)oc2C)N(C)C)cc1 (stereo not drawn) | -6 | . | . | . | . | .
NS(=O)(=O)c1ccc(NC(=O)CCc2nc3ccccc3c(=O)[nH]2)cc1 | 6 | . | . | . | . | .
O=C(CSc1nc2ccccc2c(=O)[nH]1)N1CCCCCC1 | 5 | 1% | i | 3% | 1% | 7%
Cc1cc(=O)oc(C)c1C(=O)Nc1c(C)n(C)n(-c2ccccc2)c1=O | -3 | 0% | i | . | -2% | -2%
COc1ccc(S(=O)(=O)N2CCN(c3cc(N4CCCC4)nc(C)n3)CC2)cc1OC | 0 | . | . | . | . | .
Cc1ccc2[nH]c(C)c(/C=C/c3cc[n+](C)cc3)c2c1 | -7 | 1.3µM* | i | -372% | 14µM* | -3%
CCSc1nnc(NC(=O)c2ccco2)s1 | -11 | 1% | -112%* | -2% | 6% | -3%
Cc1ccc2[nH]cc(C(C(=O)O)N3CCN(c4nsc5ccccc45)CC3)c2c1 (stereo not drawn) | -4 | . | . | . | . | .
CCCOC(=O)c1[nH]c(C)c(C(=O)OC)c1C | -16 | . | . | . | . | .
SMILES | LDHA block | Vif-APOBEC3G blk | pAkt inh | Vif-APOBEC3F blk | PINK1 modulator | Glioma ERSR ind
Cc1cc(C)cc(N(CCC#N)C(=O)CSc2nc3nc(C)cc(C)n3n2)c1 | -10 | 1% | i | 1% | 4%[38.3 µM] | -5%
Cc1ccc2nc(SCC(=O)Nc3ccccc3C(=O)Nc3ccccc3)[nH]c2c1 | 6 | . | . | . | . | .
CNc1ccc(Br)cc(C(=O)/C=C/c2cccc(Cl)c2Cl)c1=O | 8 | ? | i | ? | 9% | 11%
O=C1CC(C(=O)Nc2ccc(F)cc2)c2c(nc(SCCc3ccccc3)[nH]c2=O)N1 (stereo not drawn) | 3 | . | . | . | . | .
O=C(OCc1ccccc1)c1ccc(Br)o1 | -3 | 3% | -107%* | 11% | 1% | 0%
Cc1ccc(S(=O)(=O)N2CCN(CCNC(=O)c3ccccc3C(F)(F)F)CC2)cc1 | 3 | . | . | . | . | .
CCc1ccc(-n2c(SCc3c(C)noc3C)nnc2-c2ccncc2)cc1 | 3 | -5% | i | -3% | -1% | -1%
O=C(NC(=S)Nc1ccc(N2CCOCC2)cc1)c1ccccc1 | -3 | 0% | i | 2% | 0% | 0%
CC1CN(C(=O)COc2ncnc3ccccc23)CC(C)O1 (stereo not drawn) | -5 | 2% | -105%* | 6% | -1% | 0%
Cn1nc(C(=O)NCc2ccccn2)c2ccccc2c1=O | -1 | -4% | -94%* | -8% | -2% | -6%
CSc1ccc(C2NC(=O)c3ccccc3N2)cc1 (stereo not drawn) | -3 | 10µM* | i | -2% | 9% | -1%
CONC(=O)COCc1nc2ccccc2s1 | 3 | . | . | . | . | .
Cc1ccc(CC(=O)Nc2cnc3ccccc3c2)cc1 | -1 | . | . | . | . | .
COC(=O)c1cc2c(-c3ccccc3)cc3ccccn3c-2c1C(=O)OC | -5 | 0% | i | 3% | 6% | -6%
CCOc1ccc(NC(=O)C2CC(=O)N(c3ccccc3F)C2)cc1 (stereo not drawn) | -2 | 1% | i | -2% | -2% | -4%
COc1cccc2cc(-c3cn4ccccc4n3)c(=O)oc12 | 17 | . | . | . | . | .
CC1=C(C(=O)OCC2CCCO2)C(c2ccc(Cl)c(Cl)c2)NC(=O)N1 (stereo not drawn) | -8 | 2% | i | 9% | -3% | -4%
O=C(Oc1csc(=S)n1C(=O)c1ccccc1)c1ccccc1 | -13 | 0% | i | -3% | 1% | -5%
c1ccc2c(Nc3ccc4c(c3)OCCO4)c3c(nc2c1)CCC3 | -5 | -19% | i | 2% | 40µM* | -5%
C=CCSc1nc2sc3c(c2c(=O)n1CC)CCC3 | 2 | -4% | i | 22µM* | 8% | -5%
OC(CN1C2=NCCN2c2ccccc21)c1ccc2c(c1)OCO2 (stereo not drawn) | -2 | 0% | -118%* | -8% | -1% | -10%
COc1ccc(N2CCN(C(CNC(=O)C(=O)NCCC3=CCCCC3)c3ccco3)CC2)cc1 (stereo not drawn) | -6 | 3% | i | -21% | -1% | -2%
COc1ccc(-c2nc(C)ncc2N=Nc2ccccc2)cc1 | -5 | -7% | -114%* | 0% | 9% | 6%
COc1ccc2c(-c3cc4cc(Cl)ccc4o3)cc(=O)oc2c1 | -5 | . | . | . | . | .
O=C(NCc1cccnc1)Nc1ccc2c(c1)OCO2 | 1 | -1% | i | -1% | 2% | 0%
COc1ccccc1-c1nc(-c2ccc(C)nc2OC)no1 | -10 | -8% | -109%* | -4% | 2% | -2%
COc1cc(C(=O)Nc2nc3ccccc3s2)ccc1OCc1c(C)noc1C | -3 | -18% | i | -27% | 19%[38.3 µM] | -6%

Screening data deposited in PubChem by National Center for Advancing Translational Sciences (NCATS).
